Reference: the supplement of paper PMC10981050
Where a name gives a salt, the structure may show the parent alone.

Each molecule was assayed on MOLM14 (assay: cell viability relative to vehicle control; higher = less cytotoxic). Settings: 10 µM; SRSF2 genotype: SRSF2 wt/wt.
How it was run: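 Mutant clones made by CRISPR editing and their isogenic wild-type counterparts, from four leukaemia lines, were exposed to a single 10 µM dose of each library compound for 48 h. The supernatant was then removed and CellTiter-Glo luminescence was read. Viability was reported as percent of the on-plate vehicle control.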

| SMILES | cell viability [%] |
| --- | --- |
| C/C(=C\c1csc(C)n1)[C@@H]1C[C@@H]2O[C@@H]2CCC[C@H](C)[C@H](O)[C@@H](C)C(=O)C(C)(C)[C@@H](O)CC(=O)O1 [Epothilone A] | 2.31 |
| C[C@]12C=CC(=O)C=C1CC[C@@H]1[C@@H]2CC[C@@]2(C)[C@H]1CC[C@]2(C)O [Methandrostenolone] | 110 |
| C#C[C@]1(O)C=C[C@H]2[C@@H]3CCC4=CC(=O)CC[C@@H]4[C@H]3CC[C@@]21CC [Gestodene] | 97.1 |
| C/C=C\c1cc(OC)c(OC)cc1OC [Beta-Asarone] | 104 |
| Cc1c(N)nc(C(CC(N)=O)NCC(N)C(N)=O)nc1C(=O)NC(C(=O)NC(C)C(O)C(C)C(=O)NC(C(=O)NCCc1nc(-c2nc(C(=O)NCCC[S+](C)C)cs2)cs1)C(C)O)C(O[C@@H]1O[C@@H](CO)[C@@H](O)[C@H](O)[C@@H]1O[C@H]1O[C@H](CO)[C@@H](O)[C@H](OC(N)=O)[C@@H]1O)c1cnc[nH]1 (stereo not given in full) [Bleomycin sulfate] | 21.6 |
| Cc1cccc(C(C)c2c[nH]cn2)c1C (stereo not given) [Medetomidine HCl] | 102 |
| CCC1(c2ccc(N)cc2)CCC(=O)NC1=O (stereo not given) [Aminoglutethimide (Cytadren)] | 103 |
| COc1cc2c(cc1O)CC1NCCc3cc(OC)c(O)c-2c31 (stereo not given) [Norisoboldine] | 103 |
| Cc1cccc(Cc2c[nH]cn2)c1C [Detomidine HCl] | 106 |
| COC1=C[C@@H]2[C@@H]3Cc4ccc(OC)c(O)c4[C@]2(CCN3C)CC1=O [Sinomenine hydrochloride] | 101 |
| CC(C)=CCCC(C)(O)C1CCC2(C)C1C(O)CC1C3(C)CCC(O)C(C)(C)C3C(OC3OC(CO)C(O)C(O)C3O)CC12C [(20R)-Ginsenoside Rh1] | 107 |
| CN(C)C(=O)Oc1ccc[n+](C)c1 [Pyridostigmine Bromide (Mestinon)] | 94.3 |
| C=CC1CN2CCC1CC2C(O)c1ccnc2ccccc12 (stereo not given) [Cinchonine.cdx] | 104 |
| CC[C@@H]1CN2CC[C@@]3(C(=O)Nc4ccccc43)[C@@H]2C[C@@H]1/C(=C\OC)C(=O)OC [Corynoxine] | 82.5 |
| C[C@@]12C[C@@H](c3ccoc3)OC(=O)[C@@H]1CC[C@]1(C)[C@H]2[C@@H]2C=C[C@@]1(O)C(=O)O2 [Columbin] | 100 |
| Nc1nc(N)nc(N)n1 [Melamine] | 94.4 |
| O=C(/C=C/c1ccccc1)OC[C@H]1O[C@@H](O[C@@H]2OC=C[C@H]3[C@H](O)[C@@H]4O[C@]4(CO)[C@@H]23)[C@H](O)[C@@H](O)[C@@H]1O [Picroside I] | 103 |
| Cc1cccc(C)c1NC1=NCCCS1 [Xylazine HCl] | 91.5 |

| SMILES | cell viability [%] |
| --- | --- |
| c1ccc2c(c1)[I+]c1ccccc1-2 [Diphenyleneiodonium chloride (DPI)] | 2.99 |
| CC(=O)OC12COC1CC(O)C1(C)C(=O)C(O)C3=C(C)C(O)CC(O)(C(OC(=O)c4ccccc4)C21)C3(C)C (stereo not given) [10-DAB (10-Deacetylbaccatin)] | 105 |
| COC(=O)C[C@](O)(CCC(C)(C)O)C(=O)O[C@@H]1C(OC)=C[C@]23CCCN2CCc2cc4c(cc2[C@H]13)OCO4 [Harringtonine] | 1 |
| c1c2c(cc3c1OCO3)-c1cc3ccc4c(c3c[n+]1CC2)OCO4 [Coptisine chloride] | 94.3 |
| O=S(=O)(CC1CS1)c1ccc(Oc2ccccc2)cc1 (stereo not given) | 29.4 |
| CC(NC(C)(C)C)C(=O)c1cccc(Cl)c1 (stereo not given) [Amfebutamone (Bupropion) HCl] | 95.6 |
| O=C1CCC[C@@H]2[C@H]3CCCN4CCC[C@@H](CN12)[C@@H]34 [Matrine ((+)-Matrine)] | 106 |
| C=C[C@H]1CN2CC[C@H]1C[C@H]2[C@H](O)c1ccnc2ccccc12 [Cinchonidine] | 97.8 |
| Cn1cc(C2=C(c3cn(C4CCN(Cc5ccccn5)CC4)c4ccccc34)C(=O)NC2=O)c2ccccc21 | 91.3 |
| O=C(O)CNC(=O)c1c(O)c2ccccc2n(Cc2ccccc2)c1=O | 101 |
| O=c1[nH]c2ccc(Cl)cc2c(N[C@@H]2CN3CCC2CC3)c1-c1nc2ccccc2[nH]1 | -0.01 |
| NCC(O)c1ccc(O)cc1 (racemic) [(+,-)-Octopamine HCl] | 96.8 |
| C=C1[C@H]2C[C@@]3([C@@H]1O)[C@@H](CC2=O)[C@]12[C@@H]4C[C@H]3[C@H]1N(CC)C[C@]4(C)CC[C@@H]2O [Songorine] | 98.4 |
| COc1cc2c(cc1OC)[C@@H](Cc1ccc(O)c(Oc3cc4c(cc3OC)CCN(C)[C@@H]4Cc3ccc(O)cc3)c1)N(C)CC2.[O-][Cl+3]([O-])([O-])O [Liensinine perchlorate] | 56.1 |
| CC(=O)O[C@H]1C(=O)[C@@]2(C)[C@H]([C@H](OC(=O)c3ccccc3)[C@]3(O)C[C@H](O)C(C)=C1C3(C)C)[C@]1(OC(C)=O)CO[C@@H]1C[C@@H]2O | 102 |
| CC(C)[C@]12O[C@H]1[C@@H]1O[C@]13[C@]1(O[C@H]1C[C@H]1C4=C(CC[C@@]13C)C(=O)OC4)[C@@H]2O [Triptolide] | 0.54 |
| CC1=C[C@]23C(=O)[C@@H](C=C(CO)[C@@H](O)[C@]2(O)[C@H]1O)[C@H]1[C@@H](C[C@H]3C)C1(C)C [Ingenol] | 108 |
